For the first assay, the target named is ALX3 (Homo sapiens, UniProt O95076 139-225). Kind of assay: PBM; 200 nM protein, PBS. The settings on record: dsDNA, one strand shown.
ALX3, sequence (O95076 139-225): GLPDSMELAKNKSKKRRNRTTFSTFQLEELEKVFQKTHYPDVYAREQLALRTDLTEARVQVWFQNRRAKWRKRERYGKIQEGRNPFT
Consider GATATGGA, for which the binding signal was 9.24 upbm affinity estimate (log intensity, higher = more binding, comparable within an allelic series). Same read-out and setting: next, TAATACTA: 10.2 upbm affinity estimate (log intensity, higher = more binding, comparable within an allelic series); ATAGAAAA: 8.94 upbm affinity estimate (log intensity, higher = more binding, comparable within an allelic series).

On to ATAACATA, for which the binding signal was 9.54 upbm affinity estimate (log intensity, higher = more binding, comparable within an allelic series).

For the sequence TAAAAGTA, the binding signal is 9.06 upbm affinity estimate (log intensity, higher = more binding, comparable within an allelic series). With GTAATAAC, the binding signal was 10.7 upbm affinity estimate (log intensity, higher = more binding, comparable within an allelic series).

AAAAATAA: the binding signal was 9.76 upbm affinity estimate (log intensity, higher = more binding, comparable within an allelic series). Still for that read-out and setting: the figure for CATATTGA is 9.37 upbm affinity estimate (log intensity, higher = more binding, comparable within an allelic series); for GGTTGTTA it is 9.57 upbm affinity estimate (log intensity, higher = more binding, comparable within an allelic series); for CTTATAAC it is 9.51 upbm affinity estimate (log intensity, higher = more binding, comparable within an allelic series).

Take ACTATTAT: the binding signal is 10.4 upbm affinity estimate (log intensity, higher = more binding, comparable within an allelic series). Same read-out and setting: the figure for CCAAACAA is 8.78 upbm affinity estimate (log intensity, higher = more binding, comparable within an allelic series).

The target of the next assay is T1, NKX2-4 (Homo sapiens, UniProt Q9H2Z4 175-261, R246Q).
T1 sequence: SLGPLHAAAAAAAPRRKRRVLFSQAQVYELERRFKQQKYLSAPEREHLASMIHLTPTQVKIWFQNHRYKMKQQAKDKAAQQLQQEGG
Description: PBM; 200 nM protein, PBS. The settings on record: dsDNA, one strand shown.
As to ATCAAGTA, the binding signal was 12.9 upbm affinity estimate (log intensity, higher = more binding, comparable within an allelic series).

Consider AACAAGTG, for which the binding signal was 12.9 upbm affinity estimate (log intensity, higher = more binding, comparable within an allelic series). On the same count and under the same terms, next, ACTCTTGA: 12.9 upbm affinity estimate (log intensity, higher = more binding, comparable within an allelic series).

On to ACACTCGA, for which the binding signal was 12.9 upbm affinity estimate (log intensity, higher = more binding, comparable within an allelic series).

The target of a further assay is T2, PAX4 (Homo sapiens, UniProt O43316 9-242, F177Y).
T2 sequence: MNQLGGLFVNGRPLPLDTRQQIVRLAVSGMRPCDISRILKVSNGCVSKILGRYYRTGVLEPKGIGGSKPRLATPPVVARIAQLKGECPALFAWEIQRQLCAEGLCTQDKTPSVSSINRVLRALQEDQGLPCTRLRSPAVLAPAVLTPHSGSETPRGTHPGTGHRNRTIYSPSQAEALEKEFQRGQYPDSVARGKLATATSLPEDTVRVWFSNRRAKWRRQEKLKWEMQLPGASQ
Kind of assay: PBM; 200 nM protein, PBS. The settings on record: dsDNA, one strand shown.
As for ATTATGTG, the binding signal was 10.9 upbm affinity estimate (log intensity, higher = more binding, comparable within an allelic series).

Regarding ATCATATA, the binding signal is 10.6 upbm affinity estimate (log intensity, higher = more binding, comparable within an allelic series).

Regarding ATAATTCG, the binding signal is 11 upbm affinity estimate (log intensity, higher = more binding, comparable within an allelic series).

The target in the next assay is PROP1 (Homo sapiens, UniProt O75360 56-141). Kind of assay: PBM; 200 nM protein, PBS. The note with it: dsDNA, one strand shown.
PROP1 (Homo sapiens, UniProt O75360 56-141), sequence (O75360 56-141): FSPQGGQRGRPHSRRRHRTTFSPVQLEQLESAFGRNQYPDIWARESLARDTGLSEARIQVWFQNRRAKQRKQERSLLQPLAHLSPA
Consider GACGACAA, for which the binding signal was 7.4 upbm affinity estimate (log intensity, higher = more binding, comparable within an allelic series).

In the case of AAGAATAT, the binding signal was 8.06 upbm affinity estimate (log intensity, higher = more binding, comparable within an allelic series). Still for that read-out and setting: the figure for AATACTAC is 7.84 upbm affinity estimate (log intensity, higher = more binding, comparable within an allelic series). On the same count and under the same terms, next, AAAATGGG: 7.94 upbm affinity estimate (log intensity, higher = more binding, comparable within an allelic series); ATTGTCTC: 7.7 upbm affinity estimate (log intensity, higher = more binding, comparable within an allelic series).

As for AATCTATA, the binding signal is 8.79 upbm affinity estimate (log intensity, higher = more binding, comparable within an allelic series). Still for that read-out and setting: next, AGGCCAGG: 6.77 upbm affinity estimate (log intensity, higher = more binding, comparable within an allelic series). With TTACTCAA, the binding signal was 8.57 upbm affinity estimate (log intensity, higher = more binding, comparable within an allelic series).

For the sequence AATAGTCC, the binding signal was 8.13 upbm affinity estimate (log intensity, higher = more binding, comparable within an allelic series).

As for AGTTAGAG, the binding signal was 7.87 upbm affinity estimate (log intensity, higher = more binding, comparable within an allelic series). Still for that read-out and setting: the figure for CCCGGGAA is 6.78 upbm affinity estimate (log intensity, higher = more binding, comparable within an allelic series); for GACAGGGC it is 6.65 upbm affinity estimate (log intensity, higher = more binding, comparable within an allelic series); for AATTCCGA it is 8.08 upbm affinity estimate (log intensity, higher = more binding, comparable within an allelic series). Same read-out and setting: the figure for TGTAGTAA is 8.45 upbm affinity estimate (log intensity, higher = more binding, comparable within an allelic series); for AACAATCC it is 7.92 upbm affinity estimate (log intensity, higher = more binding, comparable within an allelic series). Same read-out and setting: next, ATTTCCTA: 7.97 upbm affinity estimate (log intensity, higher = more binding, comparable within an allelic series). For the sequence GCATTACA, the binding signal was 8.11 upbm affinity estimate (log intensity, higher = more binding, comparable within an allelic series). With CCCGACAC, the binding signal is 6.59 upbm affinity estimate (log intensity, higher = more binding, comparable within an allelic series).

As for AAATACAT, the binding signal was 8.5 upbm affinity estimate (log intensity, higher = more binding, comparable within an allelic series). As for CTCTGGAA, the binding signal was 6.65 upbm affinity estimate (log intensity, higher = more binding, comparable within an allelic series). On the same count and under the same terms, next, ATTGTGAG: 8.01 upbm affinity estimate (log intensity, higher = more binding, comparable within an allelic series).

In another assay the target is PROP1 (Homo sapiens, UniProt O75360 56-141, R99H). Kind of assay: PBM; 200 nM protein, PBS. The settings on record: dsDNA, one strand shown.
PROP1 (Homo sapiens, UniProt O75360 56-141, R99H), sequence (O75360 56-141 R99H): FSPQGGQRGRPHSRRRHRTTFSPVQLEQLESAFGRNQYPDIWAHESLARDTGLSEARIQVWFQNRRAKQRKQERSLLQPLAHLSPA
On to AATCTATA, for which the binding signal was 8.14 upbm affinity estimate (log intensity, higher = more binding, comparable within an allelic series). The same measure, in the same setting: the figure for AGGCCAGG is 6.97 upbm affinity estimate (log intensity, higher = more binding, comparable within an allelic series). Turning to TTACTCAA, the binding signal is 7.91 upbm affinity estimate (log intensity, higher = more binding, comparable within an allelic series). Same read-out and setting: the figure for CCCGGGAA is 6.79 upbm affinity estimate (log intensity, higher = more binding, comparable within an allelic series). On the same count and under the same terms, next, GACAGGGC: 6.63 upbm affinity estimate (log intensity, higher = more binding, comparable within an allelic series); AATTCCGA: 7.85 upbm affinity estimate (log intensity, higher = more binding, comparable within an allelic series). Same read-out and setting: the figure for TGTAGTAA is 8 upbm affinity estimate (log intensity, higher = more binding, comparable within an allelic series); for GCATTACA it is 7.66 upbm affinity estimate (log intensity, higher = more binding, comparable within an allelic series). In the case of CCCGACAC, the binding signal is 6.79 upbm affinity estimate (log intensity, higher = more binding, comparable within an allelic series). The same measure, in the same setting: next, AAATACAT: 7.91 upbm affinity estimate (log intensity, higher = more binding, comparable within an allelic series); CTCTGGAA: 6.87 upbm affinity estimate (log intensity, higher = more binding, comparable within an allelic series).

In another assay the target is PROP1 (Homo sapiens, UniProt O75360 56-141, F88S). Kind of assay: PBM; 200 nM protein, PBS. The note with it: dsDNA, one strand shown.
PROP1 (Homo sapiens, UniProt O75360 56-141, F88S), sequence (O75360 56-141 F88S): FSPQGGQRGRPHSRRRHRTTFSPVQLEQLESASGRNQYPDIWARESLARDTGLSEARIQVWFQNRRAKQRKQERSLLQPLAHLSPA
For AATCTATA, the binding signal is 7.56 upbm affinity estimate (log intensity, higher = more binding, comparable within an allelic series).

Consider AGGCCAGG, for which the binding signal was 6.49 upbm affinity estimate (log intensity, higher = more binding, comparable within an allelic series).

For the sequence TTACTCAA, the binding signal was 7.39 upbm affinity estimate (log intensity, higher = more binding, comparable within an allelic series). Still for that read-out and setting: the figure for CCCGGGAA is 6.66 upbm affinity estimate (log intensity, higher = more binding, comparable within an allelic series). For GACAGGGC, the binding signal was 6.47 upbm affinity estimate (log intensity, higher = more binding, comparable within an allelic series). On the same count and under the same terms, the figure for CCCGACAC is 6.7 upbm affinity estimate (log intensity, higher = more binding, comparable within an allelic series); for CTCTGGAA it is 6.91 upbm affinity estimate (log intensity, higher = more binding, comparable within an allelic series).

These data come from paper PMC11006913.
